High-throughput results deposited in PubChem BioAssay by National Center for Advancing Translational Sciences (NCATS).
An excerpt weighted towards active compounds, which were near 4.6% of everything screened.
D1 potentiator = Potentiators of Human D1 Dopamine Receptor: qHTS | D(1A) dopamine receptor (Homo sapiens), P21728 | HEK293 TREx D1 cells, calcium flux, dopamine EC20 potentiation | potentiation, % at 10 µM | 0.036% of 360,000 active | AID 504651, 2011; in the data active = potentiation above about 30%; note: 0% is about no effect
Target sequence (P21728 whole entry, looked up): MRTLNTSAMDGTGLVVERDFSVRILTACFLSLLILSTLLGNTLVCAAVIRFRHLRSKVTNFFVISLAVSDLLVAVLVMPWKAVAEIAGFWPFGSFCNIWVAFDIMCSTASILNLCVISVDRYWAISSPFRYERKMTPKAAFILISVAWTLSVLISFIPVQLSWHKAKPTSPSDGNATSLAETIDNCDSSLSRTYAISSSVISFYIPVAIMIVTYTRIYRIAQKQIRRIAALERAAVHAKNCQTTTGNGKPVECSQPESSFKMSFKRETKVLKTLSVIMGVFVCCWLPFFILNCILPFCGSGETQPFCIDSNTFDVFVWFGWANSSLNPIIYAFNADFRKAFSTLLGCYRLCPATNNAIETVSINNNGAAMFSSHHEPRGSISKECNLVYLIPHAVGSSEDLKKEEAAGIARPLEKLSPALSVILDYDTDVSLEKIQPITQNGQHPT
TRHR ag = qHTS for Small Molecule Agonists and Allosteric Enhancers of Human TRH Receptor: Primary Screen for Agonists; activation, % at 2 µM; TRHR cells, calcium flux fluo-8, FDSS agonist mode; Thyrotropin-releasing hormone receptor (Homo sapiens), P34981; 0.18% of 360,000 active; note: 0% is about no effect
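Agonist-mode FDSS calcium read (Ex 480/Em 530, 1 s cycles) in 1536-well TRHR cells with fluo-8 dye, after 10-cycle baseline and 23 nL compound addition; TRH at EC20 (10 nM final) added afterwards for the enhancer phase.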
TRHR enhancer = qHTS for Small Molecule Agonists and Allosteric Enhancers of Human TRH Receptor: Primary Screen for Enhancers | TRHR cells, fluo-8 calcium fluorescence, EC20 TRH enhancement | enhancement, % at 2 µM | 0.66% of 360,000 active; in the data active = enhancement above about 30%; note: 0% is about no effect
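TRHR-expressing cells loaded with fluo-8 calcium dye were read kinetically (ex 480/em 530) during compound addition, then stimulated with an EC20 of TRH (10 nM final). Enhancement of the Gq-mediated intracellular calcium response was scored.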
D1 agonist = Allosteric Agonists of the Human D1 Dopamine Receptor: qHTS. 1% of 360,000 active. AID 504660, 2011. activation, % at 2 µM. HEK293 T-REx D1 cells, calcium flux, agonist mode. D(1A) dopamine receptor (Homo sapiens), P21728; note: 0% is about no effect
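Tetracycline-induced HEK293 TREx D1 cells, force-coupled to calcium signalling, were dye-loaded with a no-wash calcium kit. Compound was pin-added after a 10 s baseline. Fluorescence was read kinetically at 1 cycle/s for 180 s, with calcium rises flagged as agonism.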
D1 antagonist = Antagonist of Human D 1 Dopamine Receptor: qHTS; HEK293 TREx D1 cells, calcium flux, dopamine EC80; hits give low values; 3.2% of 360,000 active; D(1A) dopamine receptor (Homo sapiens), P21728; activity change, negative = inhibition, % at 10 µM; in the data active = activity change below about -30%; note: % is set by controls: 0 for no effect and ±100 for the full control effect
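Antagonism measured as reduced calcium response to an EC80 dopamine addition following 180 s compound pre-read; cells were inducible HEK293 Trex D1 plated overnight at 30 C, read kinetically at 1 cycle/sec.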
Starred values were filed as active, the others as inactive; nt = no result shown. Cut-off read from the data, not from the text of the source, unless noted: active = activation above about 30%; inactive = the rest.

SMILES	D1 potentiator	TRHR ag	TRHR enhancer	D1 agonist	D1 antagonist
CCOC(=O)c1c(NC(=O)COc2cccc(C)c2C)sc2c1CCCCC2	4	-2	9	1	-44*
N#CC1=C(S)N(c2ccccc2)C(c2ccc(-c3ccc(Cl)c(Cl)c3)o2)NC1=O (configuration not stated)	-1	2	1	63*	-17
CC(=O)N1c2ccc(S(=O)(=O)N3CCC(C(=O)N4CCN(c5cc(Cl)ccc5C)CC4)CC3)cc2CC1C (configuration not stated)	-2	1	-2	8	-33*
O=C(C1COc2ccccc2O1)N1CCN(c2nc3ccccc3s2)CC1 (configuration not stated)	-8	0	3	6	-62*
COc1cccc2c1cc1c(=O)n(CC(=O)O)nc(C)n12	-3	0	5	2	7
O=C(c1ccco1)N1N=C(c2ccc(Br)cc2)CC1(O)C(F)(F)F (configuration not stated)	-5	1	19	6	-46*
COc1ccc(CC(=O)N2CCc3ccccc32)cc1	-2	-1	10	4	-1
CN(C)c1ccc(/C=C(/NC(=O)c2ccccc2)C(=O)NCCCn2ccnc2)cc1	-1	6	0	34*	-15
Cc1ccc(-c2nnc(NC(=O)c3ccco3)s2)cc1	-4	3	1	7	20
CCC(CC)C(=O)Nc1nnc(S(=O)(=O)N2CCCCCC2)s1	5	2	-8	7	0
CCOc1ccccc1NC(=O)CN1C(=O)COc2ccc(S(=O)(=O)Nc3ccccc3)cc21	0	1	-35	5	-4
Cc1nnc(N2C(=O)C(O)=C(C(=O)c3ccco3)C2c2ccc(C(C)C)cc2)s1 (configuration not stated)	-2	15	-2	51*	-3
Cc1ccc(N2CC(NC(=O)CCc3ccccc3)CC2=O)cc1C (configuration not stated)	-2	0	5	-3	nt
CCOc1ccc2nc(SCC(=O)Nc3nonc3C)[nH]c2c1	-4	-1	0	1	-35*
CCOC(=O)Cn1c(C2CC(=O)N(c3ccc(C)cc3)C2)nc2ccccc21 (configuration not stated)	-4	0	1	9	-46*
COc1ccc(N2CC(NC(=O)C3CC3)CC2=O)cc1 (configuration not stated)	-1	-1	13	2	nt
Cc1ccc2c(c1)c1c(c(=O)n(-c3ccccc3C)c(=O)n1CC(=O)NCCC1=CCCCC1)n2C	-1	0	-4	0	2
CC1(c2cccc(Br)c2)NC(=O)N(CC(=O)N2CCN(C(=O)c3ccco3)CC2)C1=O (configuration not stated)	0	0	-13	2	-4
COc1ccccc1N1CCN(S(=O)(=O)/C=C/c2ccccc2)CC1	-2	0	-8	1	-37*
Cc1cc(NC(=S)N(CCCN2CCN(C)CC2)Cc2ccco2)ccc1Cl	0	0	-7	9	-31*
CCOc1ccc(-c2oc3cc(Cl)ccc3c(=O)c2O)cc1OC	-1	78*	-11	96*	20
CCOc1cc(CNCCc2ccc(S(N)(=O)=O)cc2)cc(Cl)c1OCc1ccccc1	-6	0	12	34*	-16
Fc1cccc(Cl)c1Cn1nnc(-c2ccc(N3CCOCC3)cc2)n1	-2	-1	4	6	-36*
c1ccc(Cc2nnc3sc(-c4ccncc4)nn23)cc1	3	0	6	2	-33*
OC(CNCc1ccc(-c2ccccc2)cc1)c1ccccc1 (configuration not stated)	-5	2	1	56*	7
SMILES	D1 potentiator	TRHR ag	TRHR enhancer	D1 agonist	D1 antagonist
CCc1cccc(NCc2ccccc2-c2nnc(-c3ccccc3Cl)o2)c1	0	1	0	1	9
NC(=O)CN1C(=O)NC(c2ccccc2)(c2ccccc2)C1=O	-4	1	1	2	-6
COCCCNC(=O)c1cc(-c2cccnc2)nc2ccc(S(=O)(=O)N3CCC(C)CC3)cc12	-7	-1	2	-1	-5
COc1ccc(NC(=S)N2CCN(C(=O)c3ccco3)CC2)c(OC)c1	-7	1	-3	2	-68*
O=C(Nc1ccc(S(=O)(=O)N2CCc3ccccc32)cc1)C(F)(F)F	-1	2	-3	5	6
Cc1ccc(S(=O)(=O)c2nnn3c2nc(N2CCN(c4cccc(C)c4C)CC2)c2ccccc23)cc1C	1	0	-4	0	-19
O=C1CSC(=Nc2cccc(Cl)c2Cl)N1Cc1cccnc1	-4	-1	-8	4	-35*
CCCN(C(=O)C1CCN(S(=O)(=O)c2c(C)noc2/C=C/c2ccc(C)cc2)CC1)c1ccccc1F	-3	0	-3	3	-28
Cc1ccc(CCNC(=O)C2CCCN(S(=O)(=O)c3c(C)nn(C)c3C)C2)cc1 (configuration not stated)	nt	0	3	0	-6
O=C(Nc1nnc(S(=O)(=O)N2CCCc3ccccc32)s1)c1ccc(Cl)cc1	-1	0	10	0	5
COc1cccc(NC(=O)C2CCN(c3ccc(Sc4ccc(C)cc4)nn3)CC2)c1	1	0	12	2	-2
COc1ccc(C(=O)Nc2ncc(C)s2)cc1S(=O)(=O)N1CCOCC1	-4	2	32*	0	12
O=C(/C=C/c1cccs1)Nc1nc(-c2ccccc2)cs1	-10	0	-1	1	-36*
COc1ccccc1OCCn1cc(C(=O)c2ccco2)c2ccccc21	-5	1	-2	24	-7
COc1ccc(-c2cc(C(F)F)n3ncc(C(=O)Nc4cc(C)on4)c3n2)cc1	-3	1	9	12	-38*
COc1ccc(CNC(=O)CCNS(=O)(=O)c2ccc3c(c2)CCCC(=O)N3)cc1	5	-1	-3	1	4
CN(C)S(=O)(=O)N(CC(=O)NCCSc1ccccc1)c1ccccc1	-5	-1	-5	-1	0
Cc1ccc(-c2nnn(CC(=O)NC3CCN(Cc4ccccc4)CC3)n2)cc1	-6	-1	-10	31*	-9
COc1ccc(Cl)cc1NC(=S)N1CCN(c2ncccn2)CC1	3	-2	1	3	2
CCOc1ccc(C2OC(=O)Cc3cc(OC)c(OC)cc32)cc1 (configuration not stated)	-4	-3	-1	4	-31*
CC(NC(=O)c1cc2cc(Br)ccc2oc1=N)c1ccccc1 (configuration not stated)	5	0	-6	1	-53*
O=C(Cc1ccccc1)Nc1sc2c(c1C(=O)Nc1ccccc1Cl)CCCCC2	1	0	33*	-1	17
COc1ccc(OC)c(S(=O)(=O)NCCc2csc3nc(-c4ccccc4)nn23)c1	-3	0	2	3	nt
